Data from PubChem BioAssay (NCATS).
Records with an inconclusive call do not appear. Activity calls are given as the source filed them. The call rests on the fitted dose curve; in most records, active means well fitted cell-killing curve with a large enough effect; inconclusive means small, poorly fitted or top-dose-only effect, or effect the other way; inactive means flat fitted curve, though single readings scatter.

assay: S16 Schwann cell viability assay (CellTiter-Glo assay) (AID 624031); conditions: S16 rat Schwann cells viability, 24 h; series mostly up to 57.5 µM; activity change, negative = cytotoxicity: at the top concentration; further: nearly all actives have a fitted effect of over 70% in size;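 on activity change, negative = cytotoxicity: cellular ATP luminescence as a viability measure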
Source text: Charcot-Marie-Tooth-Association [CMTA]
National Center for Advancing Translational Sciences [NCATS]
Charcot-Marie-Tooth (CMT) disease was first characterized by Jean-Martin Charcot and Pierre Marie in France and, independently, by Howard Henry Tooth in England in 1886. CMT is one of the most common inherited neurological diseases, affecting approximately 1 in 2,500 Americans. […] The most prevalent type of CMT is known as CMT1A and caused by a duplication of the PMP22 gene which leads to over-expression of this protein. PMP22 is a glycosylated intrinsic membrane protein accounting for 2-5% of the myelin protein content, and its over-expression results in demyelination and subsequently axonal loss.
A pair of cellular transcription-based assays was developed in the S16 rat Schwann cell lines (Hai, M., et al., 2002) stably transfected with orthogonal reporters - firefly luciferase (Fluc) and beta-lactamase (beta-Lac) - whose expression is driven by an intronic regulatory element of the PMP22 gene (Jones, E.A., et al., 2011) to recapitulate endogenous expression of PMP22. A comprehensive library of approved drugs, the NCGC Pharmaceutical Collection (Huang, R., et al., 2011), was screened in the cross-validating platform of the orthogonal reporter assays to identify drug modulators inhibitory towards PMP22 expression.
A set of counter-screens was devised to address non-specific activity of the library. An ATP-dependent CellTiter-Glo assay (developed by Promega Corp) was utilized to control cell viability. In addition, biochemical Fluc enzyme assay was performed to assess direct inhibition of the Fluc enzymatic activity.
Hai, M., Muja, N., DeVries, G.H., Quarles, R.H. and Patel, P.I. Comparative analysis of Schwann cell lines as model systems for myelin gene transcription studies. J Neurosci Res, 2002. 69(4): pp 497-508
Huang, R., Southall, N., Wang, Y., Yasgar A., Shinn P., Jadhav, A. , Nguyen, D.-T. and Austin, C.P., The NCGC pharmaceutical collection: a comprehensive resource of clinically approved drugs enabling repurposing and chemical genomics. Sci Transl Med, 2011. 3(80): p. 80ps16.
Native S16 cells were seeded in white solid-bottom 1536 well plates at between 500-750 cells/6uL in DMEM medium containing 10% FBS, w/o phenol red. After overnight incubation at 37 degree Celsius/5% C02, 23 nL of compounds or DMSO were delivered to each well using a pin tool, followed by 24h-incubation at 37 degree Celsius/5% C02. Then one volume of CellTiter-Glo assay reagent (Promega) was added to each well for cell viability measured by a ViewLux plate reader (PerkinElmer). The % activity was determined by normalizing to the average readings from wells containing no cells relative to DMSO-treated cells (0% Activity). The concentration-effect curves were then classified based on curve quality (r2), response magnitude and degree of measured activity.
Potency means the concentration at half of the fitted maximal effect.

Structure (SMILES) | Potency | activity change, negative = cytotoxicity
CCCCc1oc2ccccc2c1C(=O)c1cc(I)c(OCCN(CC)CC)c(I)c1 | 32.2 µM (active) | 
NCCCCCC(=O)O |  | 17% [at 25.7 µM] (inactive)
CN1C(C(=O)Nc2ccccn2)=C(O)c2ccccc2S1(=O)=O |  | 0.0698% [at 25.7 µM] (inactive)
O=C(CCCN1CCC(O)(c2ccc(Cl)cc2)CC1)c1ccc(F)cc1 |  | -14.9% (inactive)
Nc1c2c(nc3ccccc13)CCCC2 |  | 16.4% (inactive)
CNCCCC12CCC(c3ccccc31)c1ccccc12 | 32.2 µM (active) | 
Cn1c(=O)c2c(ncn2C)n(C)c1=O |  | 2.87% (inactive)
COC(=O)Nc1nc2ccc(C(=O)c3cccs3)cc2[nH]1 |  | -13% (inactive)
N[C@@H](Cc1c[nH]c2ccc(O)cc12)C(=O)O |  | -4.67% (inactive)
O=C(c1ccc(F)cc1)C1CCN(CCn2c(=O)[nH]c3ccccc3c2=O)CC1 |  | 14.4% (inactive)
CC(C)(Oc1ccc(C2CC2(Cl)Cl)cc1)C(=O)O (stereo not given) |  | 6.93% (inactive)
CC(C)C(=O)Nc1ccc([N+](=O)[O-])c(C(F)(F)F)c1 |  | 0% (inactive)
O=C1N(c2ccccc2)c2ccccc2C1(Cc1ccncc1)Cc1ccncc1 |  | 1.23% (inactive)
CN(Cc1cnc2nc(N)nc(N)c2n1)c1ccc(C(=O)N[C@@H](CCC(=O)O)C(=O)O)cc1 |  | 0.0835% (inactive)
CS(=O)(=O)CCNCc1ccc(-c2ccc3ncnc(Nc4ccc(OCc5cccc(F)c5)c(Cl)c4)c3c2)o1 |  | 3.65% (inactive)
CS(=O)(=O)Nc1ccc([N+](=O)[O-])cc1Oc1ccccc1 |  | -2.14% [at 25.7 µM] (inactive)
Nc1nc2c(ncn2COC(CO)CO)c(=O)[nH]1 |  | 6.51% [at 25.7 µM] (inactive)
CC(=O)OCC(CCn1cnc2cnc(N)nc21)COC(C)=O |  | 16% (inactive)
Cn1c(=O)c2[nH]cnc2n(C)c1=O |  | 8.65% (inactive)
NC12CC3CC(CC(C3)C1)C2 |  | -0.437% (inactive)

Structure (SMILES) | Potency | activity change, negative = cytotoxicity
NC(=O)NO |  | 3.65% (inactive)
O=c1[nH]cc(F)c(=O)[nH]1 |  | -5.05% (inactive)
CN(C)CCOC(c1ccccc1)c1ccccc1 |  | 8.17% (inactive)
O=c1c(-c2ccc(O)cc2)coc2cc(O)cc(O)c12 |  | 4.54% (inactive)
OCCN(CCO)c1nc(N2CCCCC2)c2nc(N(CCO)CCO)nc(N3CCCCC3)c2n1 |  | -18% (inactive)
Cc1cn([C@H]2C[C@H](N=[N+]=[N-])[C@@H](CO)O2)c(=O)[nH]c1=O |  | 1.97% (inactive)
COc1ccc2[nH]cc(CCNC(C)=O)c2c1 |  | 2.77% (inactive)
CN(CCOc1ccc(NS(C)(=O)=O)cc1)CCc1ccc(NS(C)(=O)=O)cc1 |  | 2.93% (inactive)
CN(C)CCCN1c2ccccc2CCc2ccc(Cl)cc21 | 20.3 µM (active) | 
NCCS(=O)(=O)O |  | -4.37% (inactive)
CC(CCc1ccc(O)cc1)NCCc1ccc(O)c(O)c1 (stereo not given) |  | 6.24% (inactive)
NS(=O)(=O)c1cc2c(cc1Cl)NCNS2(=O)=O |  | -5.46% (inactive)
Cc1cc(C(C)(C)C)cc(C)c1CC1=NCCN1 |  | -27.9% [at 25.7 µM] (inactive)
CC#C[C@]1(O)CC[C@H]2[C@@H]3CCC4=CC(=O)CCC4=C3[C@@H](c3ccc(N(C)C)cc3)C[C@@]21C |  | -8.72% (inactive)
COc1cc2c(c(OC)c1OC)-c1ccc(OC)c(=O)cc1[C@@H](NC(C)=O)CC2 |  | -0.301% (inactive)
CC12CC3CC(C)(C1)CC(N)(C3)C2 |  | -1.95% (inactive)
CCOC(=O)c1ncn2c1CN(C)C(=O)c1cc(F)ccc1-2 |  | 8.74% (inactive)
Cc1cnc(C(=O)NCCc2ccc(S(=O)(=O)NC(=O)NC3CCCCC3)cc2)cn1 |  | 4.84% (inactive)
NCCc1cnc[nH]1 |  | -1.63% (inactive)
Cc1ccc(C(=O)Nc2ccc(S(=O)(=O)O)c3cc(S(=O)(=O)O)cc(S(=O)(=O)O)c23)cc1NC(=O)c1cccc(NC(=O)Nc2cccc(C(=O)Nc3cc(C(=O)Nc4ccc(S(=O)(=O)O)c5cc(S(=O)(=O)O)cc(S(=O)(=O)O)c45)ccc3C)c2)c1 |  | 0% (inactive)
